Measurements published in PubChem BioAssay.
Calls of active or inactive are those of the source. Unless noted, the rule behind the calls is not given here.

Key:
[1] = system: XIP peptide (Xip251-270) binding; assay: small-molecule binders of XIP peptide, primary screen, biochemical, small-molecule microarray, fluorescence 635/667 nm, 0.1 µg/mL protein (AID 1182); conditions: fluorescent protein binding, 635 nm, higher = more signal, called active from +8 up or from −8 down
[2] = system: XIP peptide (Xip251-270); assay: small-molecule binders of XIP peptide, primary screen, biochemical, small-molecule microarray, fluorescence 635/667 nm, 0.5 µg/mL protein (AID 1183); conditions: small-molecule microarray binding, fluorescence 635 nm; higher = more signal
[3] = Plasmodium falciparum growth inhibition, primary screen, strain 3D7, DAPI fluorescence, 100 nL (AID 1184);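 note: parasites grown inside human red blood cells in medium with human serum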; conditions: P. falciparum 3D7 growth, 3 d, higher = more signal
[4] = target: Homeobox protein Hox-A13 (Mus musculus) (UniProt Q62424); assay: inhibitors of HoxA13-DNA binding, primary screen, biochemical, fluorescence polarization, labeled oligonucleotide (AID 1185); conditions: 15 min, higher = more signal, called active from +8 up or from −8 down
[5] = inhibitors of hydroxyurea-induced Chk1 phosphorylation, primary screen, imaging, HeLa, phospho-Chk1 antibody, percent positive cells (AID 1186); conditions: hydroxyurea-induced phospho-Chk1 immunofluorescence imaging, higher = more signal
[6] = inhibitors of hydroxyurea-induced Chk1 phosphorylation, primary screen, imaging, HeLa, phospho-Chk1 nuclear intensity (AID 1187); conditions: hydroxyurea-induced phospho-Chk1 immunofluorescence imaging, higher = more signal

Sequence of Homeobox protein Hox-A13 (Mus musculus) (Q62424 whole entry, looked up): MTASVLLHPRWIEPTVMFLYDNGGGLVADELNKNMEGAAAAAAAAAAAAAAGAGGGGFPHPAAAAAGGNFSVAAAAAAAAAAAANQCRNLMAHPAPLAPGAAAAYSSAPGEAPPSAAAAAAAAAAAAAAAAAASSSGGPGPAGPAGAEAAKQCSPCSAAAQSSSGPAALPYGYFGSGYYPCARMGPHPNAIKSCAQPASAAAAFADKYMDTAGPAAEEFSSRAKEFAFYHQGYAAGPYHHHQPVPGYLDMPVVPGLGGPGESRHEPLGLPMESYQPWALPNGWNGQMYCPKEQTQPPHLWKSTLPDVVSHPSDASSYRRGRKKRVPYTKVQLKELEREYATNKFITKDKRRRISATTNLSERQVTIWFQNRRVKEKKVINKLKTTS

SMILES | composite z-score [1] | composite z-score [2] | z-score [3] | z-score [4] | z-score [5] | z-score [6]
C=CC1(C(=O)OC)CC=C(C(=O)OC)CC1 (stereo not drawn) | 0.552 (inactive) | 0.992 | 0.928 | -1.09 (inactive) | -1.36 (inactive) | -1.26 (inactive)
CCOC(=O)C1=CC[C@@H](c2ccccc2)N(S(=O)(=O)c2ccc(C)cc2)[C@H]1c1ccccc1C | -0.164 (inactive) | 0.291 | -1.71 | -0.813 (inactive) | 0.023 (inactive) | 0.112 (inactive)
NCCCCCNC(=O)[C@@H]1C[C@@H]2C(=O)N[C@@H](Cc3ccccc3)C(=O)N2[C@@H]1c1ccc(O)cc1 | 0.632 (inactive) | 0.549 | 1.35 | -1.87 (inactive) | 0.296 (inactive) | 0.204 (inactive)
CCCC=C(CCC)[C@@H](NC(=O)c1cccs1)c1ccc(C(F)(F)F)cc1 | 0.0798 (inactive) | 0.477 | -1.65 | -2.14 (inactive) | 0.247 (inactive) | 0.201 (inactive)
CC(=O)NCCCC[C@@H]1NC(=O)[C@H]2C[C@@H](C(=O)NCCCCCCNC(=O)CS)[C@@H](c3ccc(O)cc3)N2C1=O | 0.957 (inactive) | 0.818 | -1.26 | -4.69 (inactive) | 0.307 (inactive) | 0.663 (inactive)
O=C1C[C@@](C(=O)NCCN2CCOCC2)(c2ccc([N+](=O)[O-])cc2)[C@@H](c2ccc(CO)cc2)N1CC12CC3CC(CC(C3)C1)C2 | 1.28 (inactive) | 0.795 | -1.29 | -4.58 (inactive) | -0.489 (inactive) | -0.649 (inactive)
O=C1C[C@@](C(=O)NC2CC2)(c2ccc([N+](=O)[O-])cc2)[C@@H](c2ccc(CO)cc2I)N1C1CCCCC1 | 0.0057 (inactive) | 0.693 | -1.28 | -4.72 (inactive) | -0.254 (inactive) | -0.233 (inactive)
CN(C)CCCC[C@@H]1NC(=O)[C@H]2C[C@@H](C(=O)NCCCCCCN)[C@@H](c3ccc(O)cc3)N2C1=O | 1.38 (inactive) | 0.785 | -0.135 | -1.16 (inactive) | 0.323 (inactive) | 0.362 (inactive)
O=C(OCc1ccccc1)C1=CCC2c3[nH]c4ccccc4c3C(=O)C1N2S(=O)(=O)c1ccccc1[N+](=O)[O-] (stereo not drawn) | -0.0884 (inactive) | -0.0191 | -1.07 | -1.47 (inactive) | -0.824 (inactive) | -1.44 (inactive)
O=C(N1CCCCC1)[C@]1(Cc2ccccc2)N=C(c2ccc(OCCCO)cc2)O[C@@H]1c1ccccc1 | 0.0557 (inactive) | 0.657 | -2.79 | -4.71 (inactive) | -0.6 (inactive) | -0.641 (inactive)
OCCCC1=CC(c2cccs2)N(Cc2cc3c(cc2Br)OCO3)CC1 (stereo not drawn) | 0.412 (inactive) | 0.435 | -1.82 | -2.36 (inactive) | 0.32 (inactive) | 0.998 (inactive)
O=C1N(Cc2ccccc2)c2ccccc2[C@@H]2OC(c3ccc(OCCCO)cc3)=N[C@]12CCS(=O)(=O)c1ccccc1 | 0.7 (inactive) | 0.677 | -2.13 | 1.28 (inactive) | -0.413 (inactive) | -0.77 (inactive)
COCCOC(=O)N1C(=O)[C@@]2(c3ccccc31)[C@H](c1ccccc1OCCO)N1[C@H](c3ccccc3)[C@H](c3ccccc3)OC(=O)[C@H]1[C@@H]2C(=O)N1CCN(c2ncccn2)CC1 | 1.04 (inactive) | 0.799 | -2.2 | -1.99 (inactive) | 0.0172 (inactive) | 0.0629 (inactive)
